From PubChem BioAssay
12-LOX inh = ALOX12 (human) lipoxygenase inhibition; purified 12hLO, xylenol orange hydroperoxide absorbance; Potency, µM (titrated, usually from 108 µM), for the others: top-dose activity change, negative = inhibition, usual class: inhibitors; AID 1671190; actives 1.1% (n = 580,000); note: potency is the fitted concentration of half-maximal effect
Target sequence (P18054 whole entry, looked up): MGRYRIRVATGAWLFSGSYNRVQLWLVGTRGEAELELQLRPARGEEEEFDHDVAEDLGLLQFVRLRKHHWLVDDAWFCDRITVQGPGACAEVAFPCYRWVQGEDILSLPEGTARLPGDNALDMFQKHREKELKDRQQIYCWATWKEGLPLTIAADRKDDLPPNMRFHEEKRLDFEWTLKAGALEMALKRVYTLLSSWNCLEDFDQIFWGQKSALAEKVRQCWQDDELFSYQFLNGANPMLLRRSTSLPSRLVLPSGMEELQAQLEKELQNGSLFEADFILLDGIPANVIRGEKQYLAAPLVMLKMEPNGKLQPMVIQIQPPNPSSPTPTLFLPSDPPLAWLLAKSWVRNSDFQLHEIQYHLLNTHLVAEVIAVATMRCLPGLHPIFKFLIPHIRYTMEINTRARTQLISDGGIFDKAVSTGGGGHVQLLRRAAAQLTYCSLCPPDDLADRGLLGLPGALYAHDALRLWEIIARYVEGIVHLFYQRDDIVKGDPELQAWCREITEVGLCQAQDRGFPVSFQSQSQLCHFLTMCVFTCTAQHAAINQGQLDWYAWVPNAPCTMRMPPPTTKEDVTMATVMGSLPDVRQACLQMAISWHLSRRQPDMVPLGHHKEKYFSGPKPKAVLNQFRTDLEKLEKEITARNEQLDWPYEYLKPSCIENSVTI
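Purified human 12hLO at 150 nM in 25 mM Hepes, 0.01% Triton X-100, pH 7.0, preincubated 15 min at room temperature with compound. Reaction started with 40 uM arachidonic acid, 30 min at room temperature. Hydroperoxide measured by Fe-xylenol orange, 573/405 nm absorbance ratio.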
HT1080 IDH1KD tx = toxicity to HT-1080 IDH1 knockdown cells (counter line); actives 2% (n = 360,000); HT-1080 IDH1 knockdown viability, ATP luminescence, 48 h; AID 686971; Potency, µM (doses to about 46.1 µM), without a hit: at the top dose activity, negative = toxicity, usual class: cytotoxic;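 note: potency is the fitted concentration of half-maximal effect; 0% = DMSO wells and -100% = cell-free medium wells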
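Viability of IDH1-knockdown HT-1080 fibrosarcoma cells was assessed by CellTiter-Glo after 48 h at 37 °C with titrated compound; concentration-effect curves were classified by fit quality and response size.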
TDP1 cell CPT = growth inhibition of DT40 Tdp1-/-;hTDP1 cells with camptothecin (screen for TDP1 inhibitors). actives 12% (n = 420,000). chicken DT40 Tdp1-/-;hTDP1 cells + 20 nM CPT, ATP luminescence, 48 h. Potency, µM (doses to about 46.2 µM), for inactives: at the top dose activity change, negative = growth inhibition, actives largely listed as inhibitors; note: potency is the fitted concentration of half-maximal effect; nearly all actives have a fitted effect of over 55% in size
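Cell growth measured by CellTiter-Glo luminescence after a minimum 48 h, 37 C compound exposure with 20 nM CPT in Tdp1-knockout DT40 cells stably expressing hTDP1, seeded 400/well; qHTS titration format.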
HT1080NT lethal = kills 2HG-producing HT-1080-NT fibrosarcoma cells; actives 1.6% (n = 360,000); HT-1080-NT fibrosarcoma viability, CellTiter-Glo ATP luminescence, 48 h; Potency, µM (highest dose often 46.1 µM), for the others: top-dose activity, negative = less viability, actives largely listed as cytotoxic;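 note: NT is the 2HG producing partner of a matched IDH1 knockdown line; potency is the fitted concentration of half-maximal effect; 0% = DMSO-treated cells and -100% = media-only wells without cells; nearly all actives have a fitted effect of over 55% in size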
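Fibrosarcoma NT cells, 750 per well in 5% FBS RPMI, were exposed to compound for 48 hours. Viability: CellTiter-Glo luminescence.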
DT40 TDP1 no CPT = qHTS for Inhibitors of human tyrosyl-DNA phosphodiesterase 1 (TDP1): qHTS in cells in absence of CPT | actives 15% (n = 420,000) | AID 686978, 2013 | Potency, µM (top dose mostly 46.2 µM), for the others: top-dose activity change, negative = growth inhibition, actives largely listed as inhibitors | DT40 Tdp1-/- hTDP1 cells, no CPT, ATP luminescence, 48 h; note: potency is the fitted concentration of half-maximal effect; nearly all actives have a fitted effect of over 55% in size
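Growth kinetics read by CellTiter-Glo luminescence after ≥48 hr at 37 °C. Cells: DT40 Tdp1-/- stably carrying human TDP1, 400 per well, compound exposure in the absence of CPT (DMSO vehicle).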
IL1B secr inh = inhibitors of inflammasome signaling (IL-1 beta secretion); THP-1 LPS/ATP IL-1B secretion, AlphaLISA, 16 h; active compounds read low; activity change, % at 57.5 µM; actives 4.7% (n = 360,000); AID 743279; in the data active = activity change below about -50%; inconclusive = mostly about -30% to -49%
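THP-1 cells pretreated 1 hr with compounds (up to 57.5 uM final), then stimulated with LPS (250 ng/mL final) plus ATP (1.25 mM final); secreted IL-1B measured by AlphaLISA after 16 hr, decreased signal indicating inhibition.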
An asterisk follows results filed as active; i = inactive; ? = inconclusive; . = no result shown. Only a selection was taken, and hits are over-represented in it overall. Unless noted, calls come from the whole dose curve; as a rule, active = well fitted curve in the direction sought with a large enough effect; inconclusive = small, poorly fitted or top-dose-only effect, or another doubt; inactive = no such curve, though single readings can be large; an effect the other way counts as inactive or inconclusive. Unless noted, % is set by controls: 0 for no effect and ±100 for the full control effect.

SMILES	12-LOX inh	HT1080 IDH1KD tx	TDP1 cell CPT	HT1080NT lethal	DT40 TDP1 no CPT	IL1B secr inh
CN(C)S(=O)(=O)c1cccc(NC(=S)Nc2cc(Cl)cc(Cl)c2)c1	?	4.9%	25.9µM*	5.9%	23.1µM*	-70.4*
O=C(NCCc1ccccc1)c1ccc(-c2ccc(F)c(F)c2)c2ccoc12	4.6%	8.6%	16.4µM*	-8.4%	4.11µM*	0.0
CCn1c(CC2C(=O)N(C(C)C)c3ccccc32)nc2ccccc2c1=O (centres undefined)	0.8%	.	.	.	.	.
COc1ccc(N2CCN(Cc3nc4c(c(=O)n(C)c(=O)n4C)n3C(C)C)CC2)cc1	-11.6%	.	1.03µM*	.	0.651µM*	.
CC(C)CCNC(=O)c1c(-n2cnnn2)sc2c1CCCC2	1.6%	.	.	.	.	.
O=C(C[C@H]1NC(=O)c2ccccc2NC1=O)NCCc1ccc(O)cc1	26.0%	.	.	.	.	.
COc1ccc(C(=O)NCCc2csc(-c3ccc(Cl)cc3)n2)cc1	-25.1%	.	?	.	18.4µM*	.
CCCCNC(=O)N1CCC(C(=O)O)CC1	-0.8%	.	.	.	.	.
CCN(c1ccccc1)S(=O)(=O)c1cc(C(=O)OC(C)C(=O)Nc2ccc3c(c2)OCCO3)ccc1C (centres undefined)	?	-24.7%	?	-12.9%	16.4µM*	16.4
Cc1ccc(CNC(=O)c2ccc(-c3nc(CS(=O)(=O)c4ccc(C)cc4)c(C)o3)cc2)cc1	-28.3%	.	13µM*	.	7.31µM*	.
CC1CCCN(C(=O)CCc2c[nH]c3ccccc23)C1 (centres undefined)	8.4%	.	.	.	.	.
COC(=O)CSc1nc(N)c2c3c(sc2n1)C(c1ccccc1)SC(c1ccccc1)C3 (centres undefined)	.	?	4.11µM*	?	2.59µM*	-99.7*
CC(=O)N(C)c1ccc(NC(=O)c2ccc3c(c2)nc(C)n3-c2ccccc2)cc1	8.7%	.	.	.	.	.
O=C(Nc1ccc(Br)cc1)c1cccc(N2C(=O)C3C4C=CC(C4)C3C2=O)c1 (centres undefined)	-6.7%	-7.2%	23.1µM*	-7.8%	?	-22.6
CC(C)C(=O)Nc1ccc(-c2nnc(-c3ccccc3)o2)cc1	-1.1%	14.8%	-11.7%	20.0%	?	-4.1
CCOc1ccc(S(=O)(=O)N(CC)CC(=O)NC2CC2)cc1Cl	-1.3%	.	.	.	.	.
Cc1sc2ncnc(N3CCC(C(=O)Nc4ccc(C#N)cc4)CC3)c2c1C	?	-1.5%	?	-0.1%	?	-2.3
COC(=O)/C=C1\S/C(=N/NC(=O)c2ccccc2)NC1=O	70.1%	0.6%	-8.7%	0.6%	-4.0%	-1.8
COC(=O)[C@]1(C)CCC[C@]2(C)c3ccc(C(C)C)cc3C(=O)CC12 (some centres undefined)	.	.	?	.	23.1µM*	.
O=S(=O)(c1ccc(F)cc1)c1nc(-c2ccccc2F)oc1N1CCCCC1	-26.8%	-11.9%	?	-6.7%	?	-10.9
O=C(Nc1cc(C(F)(F)F)ccc1Cl)c1cnn(-c2ccccc2)c1-n1cccc1	-12.9%	.	23.1µM*	.	23.1µM*	.
CC(C)=CC(=O)Nc1cccc(OCc2ccc(F)cc2)c1	-14.7%	.	.	.	.	.
OCCNc1nc(-c2ccccc2)nc2ccccc12	-13.1%	-12.5%	15.3%	3.4%	-21.0%	?
CC1C(=O)N2CCCc3cc(S(=O)(=O)NCCc4ccccc4)cc1c32 (centres undefined)	-17.0%	1.9%	?	-4.1%	-26.7%	8.7
CS(=O)(=O)c1ccc(-c2cc(NC=O)c3ncc(-c4ccc(F)cc4)n3c2)cc1	0.1%	?	23.1µM*	?	23.1µM*	-13.7
SMILES	12-LOX inh	HT1080 IDH1KD tx	TDP1 cell CPT	HT1080NT lethal	DT40 TDP1 no CPT	IL1B secr inh
COC/C=C/C1=CC2=CC(=O)C(C)(OC(=O)c3cnc4ccccc4n3)C(=O)C2=CN1Cc1ccccc1 (centres undefined)	?	-18.9%	?	-29.7%	16.4µM*	0.0
COC(=O)c1cc(NC(=O)c2cc(-c3ccccc3Cl)oc2C(F)(F)F)ccc1N1CCOCC1	-1.8%	?	?	-21.0%	20.6µM*	?
O=C(O)Cn1nnc(-c2ccccc2)c1COc1ccccc1	?	3.0%	-0.8%	?	-6.2%	8.4
O=C(NCC1(c2ccccc2)CCCC1)c1cccc(Br)c1	8.0%	-7.2%	14.6µM*	-9.0%	13µM*	-2.5
CCOC(=O)C1CCN(C2=NC(=O)/C(=C/c3ccc(O)cc3)S2)CC1	.	8.2%	?	20.7%	7.31µM*	27.7
O=C(Nc1ccc2c(c1)nc1n2CCN(Cc2ccccc2)C1)NC1CCCCC1	-29.1%	-5.1%	?	?	20.6µM*	-11.7
COc1ccc(/C=C/CN2CCC(Oc3ccc(C(=O)N4CCCCC4)cc3)CC2)cc1	0.0%	-5.2%	?	1.1%	14.6µM*	i
CN1C(=O)[C@H]2CN(Cc3ccc(F)c(Br)c3)C[C@H]2C1=O	48.3%	.	.	.	.	.
Cc1cccc(NC(=S)NCC(C)CSc2ccc(Cl)cc2)c1 (centres undefined)	31.6µM*	?	?	?	16.4µM*	-9.4
Cc1cccc(/C=C2/Sc3ccc(C(=O)NCCN4CCCC4)cc3NC2=O)c1	?	-4.2%	?	7.7%	23.1µM*	?
CC(=O)Oc1ccc2c(c1C(C)C)CCC1C(C)(C)CCC[C@@]21C (some centres undefined)	.	.	-23.8%	.	-2.4%	.
COC(=O)[C@@]1(C)CCC[C@@]2(C)c3ccc(O)c(C(C)C)c3CCC21 (some centres undefined)	.	.	16.4µM*	.	10.3µM*	.
O=C(c1ccccc1F)N1CCC2CC1c1cc(-c3ccc4c(c3)OCO4)ccc12 (centres undefined)	-12.1%	?	?	?	20.6µM*	18.4
O=C(NC1CC2CCC1C2)c1ccccc1Cl (centres undefined)	10.9%	.	.	.	.	.
O=C(O)COc1ccc(-c2nccc3c2C(=O)N(Cc2c[nH]c4ccccc24)CC(COc2ccccc2F)O3)cc1 (centres undefined)	14.3%	.	.	.	.	.
COc1cccc2cc(-c3csc(CCn4nc(C)cc4C)n3)c(=O)oc12	?	-11.8%	?	-7.0%	23.1µM*	-5.2
CC1CCCN(Cc2cn3c(-c4cccc(Br)c4)nnc3s2)C1 (centres undefined)	0.2%	.	23.1µM*	.	?	.
CCCN(CC1CCOC1)S(=O)(=O)c1ccc2c(c1)OCCO2 (centres undefined)	11.7%	.	.	.	.	.
CSc1nnc(NC(=O)c2nc(S(=O)(=O)Cc3cccc(C)c3)ncc2Cl)s1	-3.6%	20.6µM*	8.2µM*	?	8.2µM*	-101.6*
CCOc1cc(/C=N\Nc2nc(Nc3ccccc3)nc(N3CCOCC3)n2)ccc1OC(=O)c1ccco1	-23.0%	-4.8%	18.4µM*	-6.4%	8.2µM*	-23.0
